# Spn PMK inh = blocks S. pneumoniae phosphomevalonate kinase; inhibition, % at 10 µM; purified PMK, PK/LDH-coupled NADH absorbance 340 nm; hit rate 0.49% among 65,000;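 active = top-ranked compounds by inhibition in the single 10 µM screen, taking a fixed number of the strongest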
# NADH coupling = blocks coupling enzymes of NAD/NADH assays. hit rate 0.02% among 65,000. coupled PK/LDH NADH assays, four targets. IC50, µM (titrated, usually from 10 µM);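 active = single-dose screening hits from any of four coupled enzyme assays that gave an IC50 when retested across doses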;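 note: the DPM-DC format reads NADH fluorescence rather than 340 nm absorbance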
# Autofluor 339 = intrinsic fluorescence of library compounds, ex339/em460 – biochemical, MLSMR library, data from DPM-DC assay, artefact control, profiling panel | compound autofluorescence, ex339/em460 nm, NADH buffer; hits give high values; 1 = no-compound wells, NADH background | fluorescence fold increase at 10 µM | hit rate 5.5% among 65,000 | AID 709;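 active = at 10 µM, mean starting fluorescence two-fold or more over control wells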;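 note: signal is the first read of a kinetic run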
# Spn DPM-DC inh = S. pneumoniae DPM-DC inhibition; purified DPM-DC, PK/LDH coupled NADH fluorescence; hit rate 0.49% among 65,000; calls only at 10 µM;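 active = the 320 compounds with the highest percent inhibition in the single-dose primary screen, excluding strongly autofluorescent ones, cut at about 32% in these data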;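 note: kinetic rate of NADH fluorescence loss reporting ADP formed by the decarboxylase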
# Spn MK inh = S. pneumoniae mevalonate kinase inhibition. purified MK, PK/LDH-coupled NADH absorbance 340 nm. inhibition, % at 10 µM. hit rate 0.48% among 65,000;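 active = ranked among the strongest by inhibition in the single 10 µM screen, a fixed top-ranked set picked for dose follow-up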
# A340 absorber = absorbance at 340 nm | compound absorbance at 340 nm, fold over control | fold change at 10 µM | 65,000 tested, under 10 active | AID 708;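 active = at 10 µM dose, initial 340 nm absorbance at least 2 fold that of control wells; inactive = change under 2 fold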;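 note: initial absorbance extrapolated from kinetic A340 decline of NADH oxidation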
# Numbers stand for hits; – = inactive; · = not tested or not shown; + = active, no number. Shown are actives, neighbours in structure and some others; about 6.3% of the full set was active somewhere.
SMILES,Spn PMK inh,NADH coupling,Autofluor 339,Spn DPM-DC inh,Spn MK inh,A340 absorber
CCN(CC)CCOc1cc2c(nn1)Oc1ccccc1N2C,–,–,3.8,·,–,–
COc1ccc(CCNc2oc(COc3ccccc3)nc2C#N)cc1,–,–,–,–,–,–
O=C(OCC#CCSc1nnc(-c2cccc3ccccc23)o1)c1cccs1,–,–,2.2,–,–,–
COCCn1c(N)c(C(=O)NCc2cccs2)c2nc3ccccc3nc21,–,–,3.68,·,–,–
CCc1ccccc1NC(=O)CN1C(=O)C2CCCN2c2ncc(Cl)cc21 (configuration not stated),–,–,–,–,–,–
Nc1c(C(=O)NC2CCCC2)c2nc3ccccc3nc2n1N,–,–,–,–,–,–
COc1ccc2nc(C)c(C(=O)OCCN(C)C)cc2c1,–,–,2.08,–,–,–
COC(=O)[C@H](CCSC)NC(=O)N1CCN(c2cccc(C(F)(F)F)c2)CC1,–,–,–,–,–,–
CC(Oc1ccc2oc(-c3ccccc3)c(C(=O)O)c2c1)C(=O)O (configuration not stated),–,–,2.4,·,–,–
N#Cc1nc(-c2ccco2)oc1NCCCn1ccnc1,–,–,3.96,·,–,–
Cc1cc2n(n1)C(c1sccc1C)Nc1ccccc1-2 (configuration not stated),–,–,–,–,–,–
CCNc1nc(NCC)nc(Nn2cnnc2)n1,–,–,–,–,–,–
Nc1nncn1C(=O)CCCOc1ccc(Cl)cc1Cl,–,–,–,–,–,–
CCOC(=O)CNc1c(-c2ccc(O)cc2)nc2ccccn12,–,–,3.7,·,–,–
COC(=O)Cc1ccc2c3ccccc3n(C)c2c1,–,–,–,–,–,–
CCC1c2ccc(C)n2CCN1C(=O)Nc1ccc(F)cc1 (configuration not stated),–,–,–,–,–,–
Cc1nn(C)c(C)c1CN(C)C(=O)c1cc2nc(-c3ccco3)cc(C(F)(F)F)n2n1,–,–,2.5,–,–,–
O=c1n(Cc2ccc(Cl)cc2)c2sc3c(c2c2ncnn12)CCCC3,–,–,–,–,–,–
CCN(CCO)c1ccc(-n2c(N)c(C(=O)OC)c3nc4ccccc4nc32)cc1,–,–,–,–,–,–
CCOC(=O)C(Cc1cc(C(C)=O)ccc1OC(C)C)C(=O)OCC,–,–,–,–,–,–
CCOc1cc2c(C#N)c(N3CCOCC3)nc(N)c2c(N)n1,–,–,5.1,·,–,–
Brc1ccc(-c2cnc(-c3cccs3)o2)cc1,–,–,5,·,–,–
Cc1cccn2c(=O)c3cc(C(=O)NC(C)c4ccccc4)c(=N)n(CCCn4ccnc4)c3nc12 (configuration not stated),–,–,3.8,·,–,–
COc1ccc(OC)c(C(O)c2coc3ccc(O)c(CN4CCOCC4)c23)c1 (configuration not stated),–,–,–,–,–,–
CCn1nnc(NC(=O)c2cc3ccccc3o2)n1,–,–,–,–,–,–
SMILES,Spn PMK inh,NADH coupling,Autofluor 339,Spn DPM-DC inh,Spn MK inh,A340 absorber
CCOC(=O)N1CCN(C(=O)c2ccc(N3C(=O)c4ccccc4C3=O)cc2)CC1,–,–,–,–,–,–
CCOC(=O)COc1ccc2c(c1)C(=O)CC1(CCN(C(C)=O)CC1)O2,–,–,4.8,·,–,–
O=C(CN1C(=O)CCS(=O)(=O)c2ccccc21)Nc1cccc(Cl)c1,–,–,–,–,–,–
COC(=O)C(C)Sc1nc(-c2ccc(OC)cc2)nc2c1c(=O)n(C)c(=O)n2C (configuration not stated),–,–,3.6,–,–,–
CCOCCCn1c(=NC(=O)c2cccnc2)c(C(=O)OCC)cc2c(=O)n3ccccc3nc21,–,–,3.6,·,–,–
Cc1oc(-c2cccc(Cl)c2)nc1CN1CCCC(C(=O)NC(C)c2ccc3c(c2)OCCO3)C1 (configuration not stated),–,–,–,–,–,–
c1ccc2c(c1)[nH]c1c(NCC3CCCO3)ncnc12 (configuration not stated),–,–,2.8,–,–,–
CCOc1ccc(C(=O)N2CCN(Cc3ccccc3)CC2)cc1,–,–,–,–,–,–
COC(=O)c1ccc(Cc2ccc(C(=O)OC)o2)o1,–,–,–,–,–,–
CC(C)(C)N1C(=O)Cc2c1nc(N)c1c(N)nc(N3CCCCC3CO)c(C#N)c21 (configuration not stated),–,–,4.8,·,–,–
Cc1ccc(OCCSc2nnc(-c3ccncc3)n2C)cc1,–,–,–,–,–,–
O=C(O)CCc1nn2c3ccccc3nc2n(CCN2CCCCC2)c1=O,–,–,4.4,·,–,–
COc1ccc(Cn2c(=O)[nH]c3cc(C(=O)NCCCN4CCCC4=O)ccc3c2=O)cc1,–,–,–,–,–,–
O=C(CN1C(=O)CSC1=O)N1CCc2ccccc2C1,–,–,–,–,–,–
CCc1ccc2[nH]c(=O)c(CN(CCCN3CCOCC3)C(=O)Nc3cccc(Cl)c3)cc2c1,–,–,–,–,–,–
CN(C)S(=O)(=O)c1ccc2c(c1)c(=O)c(C(=O)N1CCN(c3ccccn3)CC1)cn2C,–,–,–,–,–,–
CC1CN(S(=O)(=O)c2cccc(C(=O)OCc3cc(=O)oc4cc(O)ccc34)c2)CC(C)O1 (configuration not stated),–,–,3.43,·,–,–
CN(C)CCNC(=O)c1coc(=O)c(Br)c1,–,–,3.7,·,–,–
COC(=O)CNC(=O)COC(=O)c1cc(Cl)cc(Cl)c1N,–,–,3.4,·,–,–
CCOc1ccccc1NC(=O)N1CCCC1C(=O)Nc1ccc(-n2cnnn2)c(C)c1 (configuration not stated),–,–,–,–,–,–
N#Cc1nc(-c2cccs2)oc1NCc1ccc(Cl)cc1,–,–,3,·,–,–
COc1ccc(-c2c(C(F)(F)F)oc3c(CN4CCN(C)CC4)c(O)ccc3c2=O)cc1,–,–,–,–,–,–
CCOc1ccc(-c2nc(C#N)c(N3CCN(C)CC3)o2)cc1,–,–,2.9,·,–,–
N#Cc1nc(-c2ccccc2F)oc1NCc1cccc2c1OCO2,–,–,–,–,–,–
Cc1cc(Oc2ccccc2)nc(-c2ccccc2)n1,–,–,–,–,–,–
CCc1ccccc1N(CC(=O)NCc1ccco1)C(=O)c1snc(C(N)=O)c1N,–,–,3.27,·,–,–
COc1ccc2nc(C)cc(N3CCOCC3)c2c1,–,–,–,–,–,–
